Among the data in PubChem BioAssay (NCI) are growth values, retold here.

Structures are written as SMILES. This is part of a sample that, as a whole, favours compounds with a hit. Of some 83,000 tested, about 20% had one in any assay.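 Each cell line was grown in a 96-well plate and treated with one concentration of compound for 48 hours. Values below 10 were considered active.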 Unmarked numbers belong to inactive results. Active and inactive are the calls of the source.

In the experiment the test system is MDA-MB-468 breast. Nature of the experiment: NCI-60 one-dose screen, 48 h (100 = growth as untreated, 0 = no growth, -100 = all killed). The note with it: 10 µM unless noted.
For `COc1cc(C(=O)Nc2ccc(N(C)C)cc2)cc(OC)c1OC`, the growth is 80%.
On to `Cc1cc2c(C(=O)NCC#N)cccc2n1-c1nc2c(c(NCc3ccccc3)n1)CCCC2`, for which the growth was -52.5% (active).
In the case of `O=C(O)c1cccc(S(=O)(=O)c2ccccc2)c1` it was 94.7%.
In the case of `COc1cc2ccccc2cc1C(=O)NC(=S)Nc1ccc(-c2nc3ccccc3[nH]2)cc1` it was 90.2%.
